SMILES strings stand for the structures. Activity calls are given as the source filed them. How the source made its calls: active means hit-call score of the fitted dose curve at least 0.9, where 1 is the maximum; inactive means score below 0.9.

Common to all, as to details: mRNA level, 48 h; actives raise or lower the signal
Read-out in assay [1]: JUN Transcription Factor, JUN (gene 3725)
The experiment in a line: LTEA_HepaRG_JUN: Life Technologies and Expression Analysis (LTEA) Assay for JUN Transcription Factor using HepaRG (AID 2283513). A digest of the protocol: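 mRNA measured by TaqMan qRT-PCR after 48 h chemical exposure of HepaRG cultures; normalization to three housekeeping genes. Duplicate eight-point half-log curves from 100 uM in 0.5% DMSO; gain or loss fitted against DMSO baseline.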

Read-out in assay [2]: Lipase C (LIPC), LIPC (gene 3990)
The experiment in a line: LTEA_HepaRG_LIPC: Life Technologies and Expression Analysis (LTEA) Assay for Lipase C (LIPC) using HepaRG (AID 2283514). The gist of the method:
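In this multiplexed gene-expression screen, human HepaRG cultures received test chemicals for 48 h across eight concentrations with 100 uM highest, in duplicate. Values reflect LIPC mRNA induction or suppression versus DMSO vehicle, from normalized qRT-PCR.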

Read-out in assay [3]: Lipoprotein lipase (LPL), LPL (gene 4023)
The experiment in a line: LTEA_HepaRG_LPL: Life Technologies and Expression Analysis (LTEA) Assay for Lipoprotein lipase (LPL) using HepaRG (AID 2283515). A digest of the protocol: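 Concentration-response testing used half-log steps from 100 uM in 0.5% DMSO on human HepaRG cells, 48 h, duplicate wells. Phenobarbital 1 mM served as induction control; LPL mRNA was normalized to ACTB, GAPDH, POLR2A.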

Read-out in assay [4]: MicroRNA 122 (MIR122), gene 406906
The experiment in a line: LTEA_HepaRG_MIR122: Life Technologies and Expression Analysis (LTEA) Assay for MicroRNA 122 (MIR122) using HepaRG (AID 2283516). Further: the transcript read is the microRNA miR-122. A digest of the protocol:
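Expression measured by microfluidic qRT-PCR with three housekeeping genes for normalisation, after 48 h treatment of HepaRG cultures. Eight concentrations (top 100 uM, half-log steps, 0.5% DMSO vehicle) in duplicate; gain or loss fitted relative to vehicle.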

Read-out in assay [5]: matrix metalloproteinase-10 (MMP10), MMP10 (gene 4319)
The experiment in a line: LTEA_HepaRG_MMP10: Life Technologies and Expression Analysis (LTEA) Assay for matrix metalloproteinase-10 (MMP10) using HepaRG (AID 2283517). A digest of the protocol:
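In differentiated HepaRG cultures kept in 0.5% DMSO, test chemicals act for 48 h over an eight-point range with a top dose of 100 uM. Expression is then quantified by TaqMan RT-PCR against ACTB, GAPDH and POLR2A.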

Read-out in assay [6]: MYC, MYC (gene 4609)
As to the kind of experiment: LTEA_HepaRG_MYC: Life Technologies and Expression Analysis (LTEA) Assay for MYC using HepaRG (AID 2283518). The gist of the method: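 MYC transcript changes, up or down relative to 0.5% DMSO, from TaqMan qRT-PCR normalized to three housekeeping genes. Human HepaRG cultures received chemicals for 48 h at eight half-log concentrations up to 100 uM, in duplicate.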

Read-out in assay [7]: matrix metalloproteinase-3 (MMP3), MMP3 (gene 4314)
The experiment in a line: LTEA_HepaRG_MMP3: Life Technologies and Expression Analysis (LTEA) Assay for matrix metalloproteinase-3 (MMP3) using HepaRG (AID 2283519). A digest of the protocol:
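Human liver HepaRG cultures received chemicals (top concentration 100 uM, 0.5% DMSO) for 48 h in duplicate. MMP3 mRNA induction or loss was then assessed via TaqMan qRT-PCR with housekeeping-gene normalisation.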

Read-out in assay [8]: Paternally Expressed 10 (PEG10), PEG10 (gene 23089)
The experiment in a line: LTEA_HepaRG_PEG10: Life Technologies and Expression Analysis (LTEA) Assay for Paternally Expressed 10 (PEG10) using HepaRG (AID 2283520).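 On AC50: differentiated HepaRG human liver cells in serum-free induction medium with 0.5% DMSO; PEG10 transcript by qRT-PCR normalised to ACTB GAPDH and POLR2A.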 The gist of the method:
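PEG10 transcript measured by Fluidigm qRT-PCR, normalized to three housekeeping genes, in HepaRG cells treated 48 h (highest 100 uM, half-log steps, 0.5% DMSO vehicle). Cells plated 48 h before switching to serum-free induction medium.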

Read-out in assay [9]: Protein phosphatase 2A (PPP2R4), PTPA (gene 5524)
As to the kind of experiment: LTEA_HepaRG_PPP2R4: Life Technologies and Expression Analysis (LTEA) Assay for Protein phosphatase 2A (PPP2R4) using HepaRG (AID 2283522). A digest of the protocol: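 Expression was quantified by Fluidigm qRT-PCR normalised to three housekeeping genes after 48 h treatment. Human HepaRG cells received an 8-point series from 100 µM downward by half-logs, in duplicate with 0.5% DMSO vehicle and 1 mM phenobarbital as induction control.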

Read-out in assay [10]: Phosphatase and tensin (PTEN), PTEN (gene 5728)
The experiment in a line: LTEA_HepaRG_PTEN: Life Technologies and Expression Analysis (LTEA) Assay for Phosphatase and tensin (PTEN) using HepaRG (AID 2283523). A digest of the protocol: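 Expression of PTEN is quantified in the human liver line HepaRG following two days of dosing (top concentration 100 uM, half-log dilutions, 0.5% DMSO). Values derive from bidirectional curve fitting relative to DMSO controls.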

Read-out in assay [11]: solute carrier (SLC22A1), SLC22A1 (gene 6580)
As to the kind of experiment: LTEA_HepaRG_SLC22A1: Life Technologies and Expression Analysis (LTEA) Assay for solute carrier (SLC22A1) using HepaRG (AID 2283524).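 On AC50: differentiated human HepaRG liver cells in serum-free induction medium; TaqMan qRT-PCR normalized to ACTB GAPDH and POLR2A housekeeping genes.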 A digest of the protocol:
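Transcript induction or suppression of SLC22A1 in human HepaRG cultures is scored after 48 h chemical treatment, with DMSO (0.5%) as baseline for bidirectional fitting. Concentrations span eight half-log points topping at 100 uM.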

Read-out in assay [12]: Pyruvate Dehydrogenase Kinase 4 (PDK4), PDK4 (gene 5166)
The experiment in a line: LTEA_HepaRG_PDK4: Life Technologies and Expression Analysis (LTEA) Assay for Pyruvate Dehydrogenase Kinase 4 (PDK4) using HepaRG (AID 2283525). The gist of the method:
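Eight-point, half-log concentration series (max 100 uM, 0.5% DMSO) applied to differentiated HepaRG cells for 48 h in duplicate. Endpoint: PDK4 mRNA induction or repression by qRT-PCR against DMSO baseline.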

Read-out in assay [13]: NAD(P)H dehydrogenase [quinone] 1 (NQO1), NQO1 (gene 1728)
As to the kind of experiment: LTEA_HepaRG_NQO1: Life Technologies and Expression Analysis (LTEA) Assay for NAD(P)H dehydrogenase [quinone] 1 (NQO1) using HepaRG (AID 2283526). The gist of the method:
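NQO1 transcript induction or loss measured by TaqMan qRT-PCR, referenced to three housekeeping genes and fitted bidirectionally against 0.5% DMSO. HepaRG cultures exposed 48 h, duplicate, eight-point half-log series, top 100 uM.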

Read-out in assay [14]: Nuclear factor erythroid 2-related factor 2 (Homo sapiens) (UniProt Q16236)
The experiment in a line: LTEA_HepaRG_NFE2L2: Life Technologies and Expression Analysis (LTEA) Assay for Nuclear factor erythroid 2-related factor 2 (NFE2L2) Transcription Factor using HepaRG (AID 2283527). The gist of the method:
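Human liver HepaRG line treated in duplicate for 48 h with an eight-point series topping at 100 uM. Gene expression of NFE2L2 by qRT-PCR, bidirectionally fitted against the vehicle control.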

Read-out in assay [15]: succinate dehydrogenase complex iron sulfur subunit B (SDHB), SDHB (gene 6390)
The experiment in a line: LTEA_HepaRG_SDHB: Life Technologies and Expression Analysis (LTEA) Assay for succinate dehydrogenase complex iron sulfur subunit B (SDHB) using HepaRG (AID 2283528). The gist of the method:
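HepaRG cells (~100,000/well, plated 48 h) exposed in duplicate for 48 h in serum-free induction medium to 8-point half-log series from 100 uM in 0.5% DMSO; mRNA by qRT-PCR normalised to ACTB, GAPDH, POLR2A; bidirectional fit versus DMSO.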

Read-out in assay [16]: Signal transducer and activator of transcription 3 (Homo sapiens) (UniProt P40763)
As to the kind of experiment: LTEA_HepaRG_STAT3: Life Technologies and Expression Analysis (LTEA) Assay for Signal transducer and activator of transcription (STAT3) using HepaRG (AID 2283529). The gist of the method: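 In this transcriptional endpoint, HepaRG cultures receive test chemicals at up to 100 uM for 48 h, tested in duplicate. STAT3 mRNA is normalized to ACTB, GAPDH and POLR2A.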

Read-out in assay [17]: solute carrier (SLCO1B1), SLCO1B1 (gene 10599)
As to the kind of experiment: LTEA_HepaRG_SLCO1B1: Life Technologies and Expression Analysis (LTEA) Assay for solute carrier (SLCO1B1) using HepaRG (AID 2283530). The gist of the method:
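SLCO1B1 transcript levels were quantified by TaqMan qRT-PCR using three housekeeping genes for normalization. This followed 48 h chemical exposure (100 uM top, half-log, 8 points, 0.5% DMSO) of HepaRG liver cells, with gain or loss fitted relative to DMSO.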

Read-out in assay [18]: sulfotransferase 2A1 (SULT2A1), SULT2A1 (gene 6822)
The experiment in a line: LTEA_HepaRG_SULT2A1: Life Technologies and Expression Analysis (LTEA) Assay for sulfotransferase 2A1 (SULT2A1) using HepaRG (AID 2283531). The gist of the method: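 Expression change of SULT2A1, by qRT-PCR with three housekeeping-gene normalization, was scored bidirectionally versus DMSO. Cells: differentiated HepaRG, dosed in duplicate for 48 h across 8 points, highest 100 µM, half-log dilution, 0.5% DMSO.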

Read-out in assay [19]: Transforming Growth Factor (TGFA), TGFA (gene 7039)
The experiment in a line: LTEA_HepaRG_TGFA: Life Technologies and Expression Analysis (LTEA) Assay for Transforming Growth Factor (TGFA) using HepaRG (AID 2283532). The gist of the method: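 Gene expression of TGFA was quantified by qRT-PCR after human HepaRG cells were treated for 48 h with test chemicals (eight concentrations, highest 100 uM, 0.5% DMSO). Activity in either direction was fitted relative to DMSO.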

Chain of Nuclear factor erythroid 2-related factor 2 (Homo sapiens) (Q16236 whole entry, looked up): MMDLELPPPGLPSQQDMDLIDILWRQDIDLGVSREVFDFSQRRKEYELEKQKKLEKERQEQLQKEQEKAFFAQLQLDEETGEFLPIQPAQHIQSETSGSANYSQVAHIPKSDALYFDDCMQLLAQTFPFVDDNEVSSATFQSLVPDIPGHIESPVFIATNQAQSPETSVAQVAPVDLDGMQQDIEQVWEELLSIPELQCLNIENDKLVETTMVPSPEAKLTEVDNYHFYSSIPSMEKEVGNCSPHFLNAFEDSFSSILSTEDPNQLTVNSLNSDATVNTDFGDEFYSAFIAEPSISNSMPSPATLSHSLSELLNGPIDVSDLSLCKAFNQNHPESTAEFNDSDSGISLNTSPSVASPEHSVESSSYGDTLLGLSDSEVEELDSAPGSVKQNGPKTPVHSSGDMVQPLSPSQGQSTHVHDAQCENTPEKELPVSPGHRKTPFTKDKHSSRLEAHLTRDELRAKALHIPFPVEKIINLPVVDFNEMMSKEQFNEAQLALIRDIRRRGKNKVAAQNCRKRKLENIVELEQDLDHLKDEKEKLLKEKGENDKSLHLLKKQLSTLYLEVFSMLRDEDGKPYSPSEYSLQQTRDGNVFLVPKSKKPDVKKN
Chain of Signal transducer and activator of transcription 3 (Homo sapiens) (P40763 whole entry, looked up): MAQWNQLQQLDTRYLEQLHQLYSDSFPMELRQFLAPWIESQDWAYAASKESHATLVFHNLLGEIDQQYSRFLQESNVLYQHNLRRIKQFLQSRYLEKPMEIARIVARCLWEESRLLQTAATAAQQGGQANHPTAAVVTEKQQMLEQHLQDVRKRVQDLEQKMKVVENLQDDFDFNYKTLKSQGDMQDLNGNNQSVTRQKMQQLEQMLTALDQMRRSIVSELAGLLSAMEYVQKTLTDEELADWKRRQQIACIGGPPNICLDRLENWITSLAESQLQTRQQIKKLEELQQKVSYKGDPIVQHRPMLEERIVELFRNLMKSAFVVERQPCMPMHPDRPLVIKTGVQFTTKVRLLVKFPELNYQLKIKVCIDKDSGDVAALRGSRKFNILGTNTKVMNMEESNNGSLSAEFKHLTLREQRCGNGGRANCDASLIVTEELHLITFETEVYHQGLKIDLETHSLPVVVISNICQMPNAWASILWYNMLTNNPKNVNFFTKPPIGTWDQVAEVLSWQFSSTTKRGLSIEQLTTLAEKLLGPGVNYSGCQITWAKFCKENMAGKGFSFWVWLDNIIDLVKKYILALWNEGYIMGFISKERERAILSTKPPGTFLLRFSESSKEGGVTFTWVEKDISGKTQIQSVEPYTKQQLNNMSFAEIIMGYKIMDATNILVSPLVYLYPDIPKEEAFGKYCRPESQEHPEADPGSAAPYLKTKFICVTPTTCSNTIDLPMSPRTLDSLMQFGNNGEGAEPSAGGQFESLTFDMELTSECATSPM

As usually defined, the AC50 is the midpoint of the concentration-response curve, whichever way the signal moves. Take `CNC(=O)/C=C(\C)OP(=O)(OC)OC`: the molecule was classed as inactive in [1], in assay [2], in assay [3], in [4], in assay [5] and in assay [6]. For the same molecule, the molecule was called inactive in assay [7], in [8], in assay [9], in [10], in assay [11] and in assay [13]. Moreover, the molecule was classed as inactive in assay [14], in assay [15], in [16], in [17], in assay [18] and in assay [19]. Moreover, the AC50 in [12] is 37.1 µM (active).
As to `CCCN(CCOc1c(Cl)cc(Cl)cc1Cl)C(=O)n1ccnc1`, the AC50 is 50 µM (active) in [1]; 44.3 µM (active) in assay [2]; 25.7 µM (active) in assay [3]; 11.7 µM (active) in assay [4]; 57.8 µM (active) in [5]; 39.5 µM (active) in [6]. Also, the AC50 is 80.2 µM (active) in [7]; 6.24 µM (active) in assay [8]; 79.1 µM (active) in assay [10]; 29.5 µM (active) in [11]; 30.8 µM (active) in assay [12]; 29.9 µM (active) in assay [14]. Further, the AC50 in [15] is 12.1 µM (active); in assay [17], 64.2 µM (active); in assay [18], 34.9 µM (active); in assay [19], 50 µM (active). Moreover, the call in assay [9], in assay [13] and in assay [16] was inactive.
Turning to `O=[N+]([O-])/N=C1\NCCN1Cc1ccc(Cl)nc1`, the molecule was classed as inactive in [1], in assay [5], in assay [6], in [7], in assay [10] and in [19]. The concentration at half-maximal activity (AC50) in [2] is 36.4 µM (active); in assay [3], 33 µM (active); in assay [4], 23.9 µM (active); in assay [8], 16.6 µM (active); in [9], 24.3 µM (active); in assay [11], 50 µM (active). Further, the AC50 in assay [12] is 34.4 µM (active); in assay [13] it was 29.1 µM (active); in assay [14], 18.9 µM (active); in assay [15], 25.8 µM (active); in assay [16], 20.1 µM (active); in [17] it was 50 µM (active). For the same molecule, in assay [18], the AC50 is 31.8 µM (active).

The record behind these values is PubChem BioAssay (EPA / NIEHS).
